Data: PubChem BioAssay
A number with no mark means an inactive call. For part of these data: Entries with a potency or affinity are not part of this list. The source made the active and inactive calls. Unless noted, how the calls were made is not given here.

Tests used:
[1] = antimalarial activity against Dd2 strain (AID 2302;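 active means growth inhibition above 50% at the single 2 µM test dose, taken to imply half-maximal potency below 2 µM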;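 further: 0% = DMSO untreated growth and 100% = chloroquine plus artemisinin killed control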); conditions: P. falciparum Dd2 in RBCs, LDH growth readout, 72 h; at 2 µM; hits give high values
[2] = human hepatoma cell viability loss – ATP luminescence, cytotoxicity control for P. falciparum antimalarial project, primary screen (AID 2303;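 active means inhibition above 50%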;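 further: 0% = DMSO wells and 100% = digitonin-killed cells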); conditions: HepG2 viability, 24-48 h, at 10 µM, hits give high values
[3] = molecular target: L-lactate dehydrogenase (Plasmodium falciparum (isolate CDC / Honduras)) (UniProt Q27743); experiment: PfLDH activity inhibition – cell lysate, 3D7 strain, counter-screen for P. falciparum growth inhibition project (AID 2304);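 further: 0% = vehicle and 100% = reference inhibitor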; conditions: P. falciparum 3D7 crude extract, LDH APAD/NBT absorbance; at 2 µM; hits give high values
Sequence of L-lactate dehydrogenase (Plasmodium falciparum (isolate CDC / Honduras)) (Q27743 whole entry, looked up): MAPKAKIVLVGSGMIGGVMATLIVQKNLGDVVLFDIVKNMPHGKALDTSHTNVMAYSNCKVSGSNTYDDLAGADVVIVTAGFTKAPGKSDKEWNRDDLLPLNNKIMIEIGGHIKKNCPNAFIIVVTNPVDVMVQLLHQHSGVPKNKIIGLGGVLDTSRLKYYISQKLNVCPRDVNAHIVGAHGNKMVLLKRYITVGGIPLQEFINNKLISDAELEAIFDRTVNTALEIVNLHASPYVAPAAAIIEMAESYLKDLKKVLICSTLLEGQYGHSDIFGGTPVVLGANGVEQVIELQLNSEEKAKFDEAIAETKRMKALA

[4] = inhibition of 3D7 malaria parasite growth – strain 3D7 (AID 2306);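 further: 0% = DMSO wells and 100% = chloroquine plus artemisinin control wells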; conditions: P. falciparum 3D7 erythrocytic growth, LDH absorbance, 72 h; at 2 µM; hits give high values
[5] = molecular target: Calcium-dependent protein kinase 1 (Plasmodium falciparum (isolate 3D7)) (UniProt P62344); experiment: PfCDPK1 kinase inhibitors, biochemical, TCAMS library (AID 1159585; cut-off not given, nearly all actives have IC50 up to about 0.98 µM;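 further: inhibitors leave more ATP so luminescence rises with inhibition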); conditions: recombinant PfCDPK1, Kinase-Glo ATP depletion luminescence
Sequence of Calcium-dependent protein kinase 1 (Plasmodium falciparum (isolate 3D7)) (P62344 whole entry, looked up): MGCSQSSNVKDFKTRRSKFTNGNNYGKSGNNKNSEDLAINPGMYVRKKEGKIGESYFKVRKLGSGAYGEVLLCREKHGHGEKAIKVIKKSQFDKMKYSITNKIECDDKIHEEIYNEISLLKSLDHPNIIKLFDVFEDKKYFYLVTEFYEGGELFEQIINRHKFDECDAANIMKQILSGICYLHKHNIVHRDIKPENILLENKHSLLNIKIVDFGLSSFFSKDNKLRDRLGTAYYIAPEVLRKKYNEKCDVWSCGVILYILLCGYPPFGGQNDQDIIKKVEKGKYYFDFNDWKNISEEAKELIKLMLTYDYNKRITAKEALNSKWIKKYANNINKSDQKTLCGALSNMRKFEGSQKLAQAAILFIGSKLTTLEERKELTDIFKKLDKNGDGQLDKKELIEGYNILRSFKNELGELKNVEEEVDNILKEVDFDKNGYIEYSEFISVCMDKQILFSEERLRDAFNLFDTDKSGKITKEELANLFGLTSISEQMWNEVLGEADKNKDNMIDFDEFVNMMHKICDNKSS

[6] = molecular target: Plasmodium falciparum protein kinase 6 (PK6, PF3D7_1337100) (UniProt Q8IDW1); experiment: PfPK6 kinase inhibitors, biochemical, TCAMS library (AID 1159586); conditions: recombinant PfPK6, Kinase-Glo ATP depletion luminescence
Sequence of Plasmodium falciparum protein kinase 6 (PK6, PF3D7_1337100) (Q8IDW1 1-305): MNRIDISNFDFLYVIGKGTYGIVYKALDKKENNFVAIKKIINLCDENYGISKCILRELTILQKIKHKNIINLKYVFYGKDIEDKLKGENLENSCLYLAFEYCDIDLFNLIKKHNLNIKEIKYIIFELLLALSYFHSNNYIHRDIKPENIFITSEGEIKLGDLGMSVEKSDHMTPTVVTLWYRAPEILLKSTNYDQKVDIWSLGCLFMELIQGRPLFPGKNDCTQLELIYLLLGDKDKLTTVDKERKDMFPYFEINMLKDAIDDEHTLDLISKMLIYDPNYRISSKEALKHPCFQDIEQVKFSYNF

[7] = molecular target: Protein kinase 7 (PK7), Plasmodium falciparum 3D7 (PF3D7_0213400) (UniProt Q7YTF7); experiment: inhibition of Plasmodium PK7 catalytic activity – biochemical, TCAMS antimalarial set, Kinase-Glo luminescence (AID 1159587); conditions: recombinant PfPK7, Kinase-Glo ATP depletion luminescence
Sequence of Protein kinase 7 (PK7), Plasmodium falciparum 3D7 (PF3D7_0213400) (Q7YTF7 1-343): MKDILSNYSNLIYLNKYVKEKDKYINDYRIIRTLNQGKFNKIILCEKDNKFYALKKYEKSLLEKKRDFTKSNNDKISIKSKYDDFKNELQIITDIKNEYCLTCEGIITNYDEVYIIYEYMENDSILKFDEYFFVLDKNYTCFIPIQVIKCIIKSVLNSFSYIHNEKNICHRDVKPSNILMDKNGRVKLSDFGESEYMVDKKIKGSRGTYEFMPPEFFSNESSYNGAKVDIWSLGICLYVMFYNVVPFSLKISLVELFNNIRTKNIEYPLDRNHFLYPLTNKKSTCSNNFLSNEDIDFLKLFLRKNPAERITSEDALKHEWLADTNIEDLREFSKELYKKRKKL

[8] = molecular target: Calcium-dependent protein kinase 4 (Plasmodium falciparum (isolate 3D7)) (UniProt Q8IBS5); experiment: PfCDPK4 kinase inhibitors, biochemical, TCAMS library (AID 1159588; cut-off not given, nearly all actives have IC50 up to about 0.91 µM); conditions: recombinant PfCDPK4, Kinase-Glo ATP depletion luminescence
Sequence of Calcium-dependent protein kinase 4 (Plasmodium falciparum (isolate 3D7)) (Q8IBS5 whole entry, looked up): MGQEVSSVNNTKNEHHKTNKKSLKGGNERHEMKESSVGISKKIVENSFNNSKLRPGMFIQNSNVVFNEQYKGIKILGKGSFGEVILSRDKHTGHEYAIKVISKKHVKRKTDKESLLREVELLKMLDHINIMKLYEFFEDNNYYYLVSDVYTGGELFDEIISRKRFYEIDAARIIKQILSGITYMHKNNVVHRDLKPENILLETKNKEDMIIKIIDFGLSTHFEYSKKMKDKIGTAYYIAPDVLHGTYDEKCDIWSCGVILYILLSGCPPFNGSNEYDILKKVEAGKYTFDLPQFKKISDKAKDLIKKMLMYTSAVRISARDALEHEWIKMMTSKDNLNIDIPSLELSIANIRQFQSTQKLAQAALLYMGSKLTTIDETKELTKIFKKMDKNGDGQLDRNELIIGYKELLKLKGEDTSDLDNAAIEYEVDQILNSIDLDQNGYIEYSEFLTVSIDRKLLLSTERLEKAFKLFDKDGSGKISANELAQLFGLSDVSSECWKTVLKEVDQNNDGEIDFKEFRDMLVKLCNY

Compound | growth inhibition [1] | inhibition [2] | inhibition [3] | growth inhibition [4] | outcome [5] | outcome [6] | outcome [7] | outcome [8]
Cc1[nH]n(-c2cccc(C(F)(F)F)c2)c(=O)c1-c1ccc(Cl)cc1 | 25% | 7% | -4% | 98% (active) | inactive | inactive | inactive | inactive
CN(C)CCNc1ncnc2c1[nH]c1ccc(Cl)cc12 | 8% | 7% | 4% | 100% (active) | inactive | inactive | inactive | inactive
O=c1cc(NCCCNCc2[nH]c3cc(Cl)cc(Cl)c3c2Cn2cccn2)[nH]c2ccccc12 | 2% | 5% | 1% | 86% (active) | inactive | inactive | inactive | inactive
Cc1cccc(CN2CCCN(Cc3ccc(C(=O)Nc4ccc(C(C)(C)C)cc4)cc3)CC2)c1 | 4% | 57% (active) | -7% | 97% (active) | inactive | inactive | inactive | inactive
O=C(/C=C/c1ccc(Cl)c(Cl)c1)N1CCC(CCN2CCC(c3c[nH]c4ccncc34)CC2)CC1 | 70% (active) | 13% | 2% | 101% (active) | inactive | inactive | inactive | inactive
NC(=O)c1cc2nc(Nc3ccc(F)cc3)nc(NC3CCC3)c2[nH]1 | 102% (active) | 0% | 3% | 102% (active) | inactive | inactive | inactive | inactive
Cc1[nH]c(C)c(-c2ccc(-c3ccccc3Cl)nc2)c(=O)c1Cl | 97% (active) | -1% | -5% | 98% (active) | inactive | inactive | inactive | inactive
CN1CCN(c2ccnc3cc4c(cc23)N(C(=O)Nc2ccc(-c3ccncc3)c3ccccc23)CC4)CC1 | 97% (active) | 10% | -2% | 101% (active) | inactive | inactive | inactive | inactive
O=C(CCn1cncn1)N1CCCC(c2[nH]c3ccccc3c2-c2ccncc2)C1 (configuration not stated) | 79% (active) | 1% | -1% | 97% (active) | inactive | inactive | inactive | inactive
Cn1cncc1C(=O)Nc1cccc(-c2ccc(-c3nc4ccc(C(F)(F)F)cc4[nH]3)cc2)c1 | 98% (active) | 4% | 1% | 97% (active) | inactive | inactive | inactive | inactive
CCc1c(CCNCCc2cccc(CCNCCc3ccc(OC)c(OC)c3CC)c2)ccc(OC)c1OC | 67% (active) | 100% (active) | -6% | 81% (active) | inactive | inactive | inactive | inactive
CSc1ccc(CN2CCC(NC(=O)c3ccc(-c4cccc(C(F)(F)F)c4)s3)CC2)cc1 | 9% | 68% (active) | -2% | 90% (active) | inactive | inactive | inactive | inactive
Cc1cccc(CNc2nc(C)cc(N[C@@H](Cc3ccccc3)C(=O)NCCOc3ccccc3)n2)c1 | 54% (active) | 28% | 1% | 93% (active) | inactive | inactive | inactive | inactive
CC(=O)Nc1ccc(C(=O)Nc2ccc(-c3cccc(-c4nc5c(C)cccc5[nH]4)c3)cc2)cn1 | 74% (active) | 36% | -7% | 99% (active) | inactive | inactive | inactive | inactive
S=C(NCCN1CCOCC1)Nc1ccccc1 | 1% | 3% | 1% | 94% (active) | inactive | inactive | inactive | inactive
CCCCNCc1ccc(-c2nc(CN(CCCn3ccnc3)C(=O)C3COc4ccccc4O3)cs2)cc1 (configuration not stated) | 8% | 6% | -4% | 93% (active) | inactive | inactive | inactive | inactive
Cc1cc(N[C@@H](Cc2ccccc2)C(=O)NCc2cccc(F)c2)nc(NCCc2cccnc2)n1 | 40% | 18% | -2% | 92% (active) | inactive | inactive | inactive | inactive
FC(F)(F)c1cccc(CNCC2CCN(Cc3ccc4c(c3)OCO4)CC2)c1 | 19% | 21% | 1% | 100% (active) | inactive | inactive | inactive | inactive
CN(C)CCNCc1cccc(-c2ccc3c(Nc4cc(O)c(Cl)cc4F)ccnc3c2)c1 | 59% (active) | 6% | 3% | 99% (active) | inactive | inactive | inactive | inactive
O=C(Nc1cc(C(F)(F)F)ccc1-n1cncn1)C1(c2ccccc2)CC1 | 100% (active) | 11% | 3% | 100% (active) | inactive | inactive | inactive | inactive

Compound | growth inhibition [1] | inhibition [2] | inhibition [3] | growth inhibition [4] | outcome [5] | outcome [6] | outcome [7] | outcome [8]
Cc1nnsc1C(=O)Nc1cccc(-c2ccc(-c3nc4ccc(C(F)(F)F)cc4[nH]3)cc2)c1 | 97% (active) | 62% (active) | 3% | 99% (active) | inactive | inactive | inactive | inactive
C[C@@H]1CN(c2cnn(Cc3cccc(NC(=O)Nc4cccc(C(F)(F)F)c4)c3)c(=O)c2Cl)C[C@H](C)N1 | 74% (active) | 19% | -4% | 96% (active) | inactive | inactive | inactive | inactive
CC(C)Nc1nc(NCCc2cnc[nH]2)nc(NCc2cccc3ccccc23)n1 | 0% | 4% | 2% | 90% (active) | inactive | inactive | inactive | inactive
Cc1c(CC(=O)N(C)C2CCN(CCCCCNC(=O)/C=C/c3ccc(Cl)c(Cl)c3)CC2)sc2ccc(Cl)cc12 | 9% | 93% (active) | 3% | 95% (active) | inactive | inactive | inactive | inactive
CCOc1ccccc1CCNCC1CCN(CC2CCCCC2)CC1 | 59% (active) | 35% | -1% | 84% (active) | inactive | inactive | inactive | inactive
Cc1ccc2nc(-c3cc(-c4cccc(CCN5CCOCC5)c4)cnc3N)[nH]c2c1 | 99% (active) | 50% (active) | -5% | 101% (active) | inactive | inactive | inactive | inactive
Cc1[nH]c(C)c(-c2ccc(-c3ccccc3F)nc2)c(=O)c1Cl | 97% (active) | 7% | 6% | 97% (active) | inactive | inactive | inactive | inactive
COc1ccc2nccc([C@@H](O)CN3CCC(NC(=O)/C=C/c4cc(F)cc(NC(C)=O)c4)CC3)c2c1 | 49% | 7% | 5% | 97% (active) | inactive | inactive | inactive | inactive
NC(=O)c1cccc(C(=O)Nc2cccc(-c3cccc(-c4nc5ccccc5[nH]4)c3)c2)c1 | 78% (active) | 32% | 2% | 100% (active) | inactive | inactive | inactive | inactive
COc1ccc(CCNc2nc(NCCc3cnc[nH]3)nc(NCc3cccc4ccccc34)n2)cc1OC | 16% | 2% | 3% | 98% (active) | inactive | inactive | inactive | inactive
Cc1ccccc1CN1CCCN(Cc2ccc(C(=O)Nc3ccc(C(C)(C)C)cc3)cc2)CC1 | 5% | 52% (active) | -1% | 89% (active) | inactive | inactive | inactive | inactive
NC1CCCN(Cc2cccc(-c3ccc(-c4nc5ccccc5[nH]4)s3)c2)C1 (configuration not stated) | 88% (active) | 21% | -2% | 98% (active) | inactive | inactive | inactive | inactive
COc1ccc(Nc2nccc(NCC(O)c3ccc(C(F)(F)F)cc3)n2)cc1 (configuration not stated) | 54% (active) | 6% | -1% | 98% (active) | inactive | inactive | inactive | inactive
COc1ccccc1C1CCN(C2CCC(NC(=O)/C=C/c3cccc(Cl)c3)CC2)CC1 (configuration not stated) | 20% | 54% (active) | 3% | 92% (active) | inactive | inactive | inactive | inactive
Cc1ccc(N2C(=O)C3C(C2=O)[C@]2(c4ccccc4)C(=O)[C@@]3(c3ccccc3)C(c3ccccc3)=C2c2ccccc2)c(C)c1 (some centres not stated) | 96% (active) | 3% | 6% | 96% (active) | inactive | inactive | inactive | inactive
O=C(NC1CC1)c1cnc(N2CCN(Cc3ccc(Cl)cc3)CC2)c(Cl)c1 | 91% (active) | 39% | 0% | 93% (active) | inactive | inactive | inactive | inactive
CCCCCOc1ccc(C(O)C(CCC(CN2CCCCCC2)C(O)c2ccc(OCCCCC)cc2)CN2CCCCCC2)cc1 (configuration not stated) | 93% (active) | 99% (active) | 0% | 99% (active) | inactive | inactive | inactive | inactive
O=C1NC(=O)C(c2cccc(NC(=O)c3ccncc3)c2)=C1c1ccccc1 | -3% | 5% | 3% | 101% (active) | inactive | inactive | inactive | inactive
CC=CC(=O)N1CCN(c2nccc(-c3ccc(C(C)(C)C)cc3)n2)CC1 | 70% (active) | 20% | 0% | 95% (active) | inactive | inactive | inactive | inactive
